Test results published in PubChem BioAssay (NCATS).
Where “and” joins values, the source holds several entries; their conditions need not be identical. Equal entries are not always repeated. Records with an inconclusive call do not appear. Calls of active or inactive are those of the source. Unless noted, calls come from the whole dose curve; as a rule, active = well fitted curve in the direction sought with a large enough effect; inconclusive = small, poorly fitted or top-dose-only effect, or another doubt; inactive = no such curve, though single readings can be large; an effect the other way counts as inactive or inconclusive.

How the values were obtained:
[1] = Cell Viability - BJ (AID 421; calls by dose curve;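 note: potency is the fitted concentration of half-maximal effect; cells exposed to compound for 40 hours at 37 °C before readout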); conditions: BJ fibroblast viability, qHTS
Summary of the method: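 Cytotoxicity in human BJ foreskin fibroblasts is scored as loss of cellular ATP after a 40-hour exposure, measured by luciferase luminescence. Controls are DMSO and 100 uM tamoxifen.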

[2] = Cell Viability - Jurkat (AID 426;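 active = dose-dependent loss of cell ATP signal giving a full or clear fitted curve, ranked by lower potency value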;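 note: potency is the fitted concentration of half-maximal effect; cells exposed to compound for 40 hours at 37 °C before ATP read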); conditions: qHTS
Summary of the method: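 Cytotoxicity was scored as loss of cellular ATP, measured by luciferase-based luminescence, in Jurkat clone E6-1 cells after 40 h compound treatment; tamoxifen and doxorubicin served as positive controls.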

[3] = Cell Viability - Hek293 (AID 427;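 active = compounds whose dose-response curve shows a full or clear partial loss of cell viability, called from curve shape rather than a numeric limit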;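 note: potency is the fitted concentration of half-maximal effect; cells exposed to compound for 40 hours at 37 °C before reading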); conditions: qHTS
Summary of the method: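 qHTS, human embryonic kidney (adenovirus-transformed) cells; 40 hr cpd, 37 °C; CellTiter-Glo ATP luminescence. Norm: DMSO = 0, 100 uM tamoxifen = 100% inhibition. Hill-fit AC50.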

[4] = Cell Viability - HepG2 (AID 433; calls by dose curve;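 note: potency is the fitted concentration of half-maximal effect; potency for ATP loss meaning cytotoxicity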); conditions: qHTS
Summary of the method: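 Cytotoxicity is scored as loss of intracellular ATP in HepG2 cells exposed to compounds for 40 h. Concentration-response curves, normalized to DMSO and 100 uM tamoxifen, give AC50 values.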

[5] = Cell Viability - MRC5 (AID 434; calls by dose curve;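 note: potency is the fitted concentration of half-maximal effect; cells exposed to compound for 40 hours at 37 °C; potency reflects cytotoxicity seen as loss of intracellular ATP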); conditions: MRC5 lung fibroblast viability, qHTS
Summary of the method: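 Decrease in intracellular ATP, quantified by luciferase light output, reflects compound toxicity toward MRC5 cells exposed for 40 hr in complete culture medium. Concentration-response curves, scaled between DMSO and 100 uM tamoxifen, gave AC50 values.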

[6] = Cell Viability - SK-N-SH (AID 435; calls by dose curve;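 note: potency is the fitted concentration of half-maximal effect; compound exposure lasted 40 h at 37 °C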); conditions: SK-N-SH neuroblastoma cell viability qHTS
Summary of the method: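 Cells seeded at 1500 per well and incubated 5 hr at 37 °C. Compound added, then 40 hr at 37 °C. CellTiter-Glo added, 20 min at room temperature, luminescence read.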

[7] = Cell Viability - HUV-EC-C (AID 542); conditions: HUV-EC-C endothelial cell viability, qHTS; series mostly up to 92.2 µM; note: % is set by controls: 0 for no effect and ±100 for the full control effect; nearly all actives have a fitted effect of over 35% in size
Summary of the method: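 Concentration-dependent ATP loss in HUV-EC-C cells is the measure. Exposure lasts 40 hr at 37 °C; luminescence follows CellTiter-Glo addition, and Hill fits give AC50.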

[8] = Cellular Toxicity (caspase-3) HepG2 (AID 654); conditions: HepG2 caspase-3 activation, luminescence, 0% = DMSO only, 100% = tamoxifen; series mostly up to 92.2 µM;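 note: cells exposed to compound for 16 hours before reading; 0% = DMSO alone and 100% = caspase signal from 100 µM tamoxifen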
Summary of the method: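 Concentration-response AC50 values reflect caspase-3/7 induction in HepG2 cells after 16 hours of compound exposure, quantified by luminescence from liberated aminoluciferin and referenced to 100 uM tamoxifen as full stimulation.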

[9] = Cellular Toxicity (caspase-3) SK-N-SH (AID 661); conditions: SK-N-SH caspase-3 activation, qHTS; series mostly up to 91.7 µM
Summary of the method: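 Apoptosis readout in SK-N-SH neuroblastoma: Caspase-Glo 3/7 luminescence following 16 hr treatment in complete culture medium. Normalization used DMSO and 10 uM staurosporine controls.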

[10] = Cellular Toxicity (caspase-3) N2a (AID 665); conditions: N2a cells, luminescence, normalized: DMSO 0%, 10 µM staurosporine 100%; series mostly up to 92.2 µM;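 note: compound exposure lasted 16 h at 37 °C before readout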
Summary of the method: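 Concentration-response qHTS: compound-induced caspase-3/7 luminescence in N2a cells (16 h, 37 °C), relative to DMSO and 10 uM staurosporine controls; AC50 obtained using the standard Hill equation.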

[11] = Cellular Toxicity (caspase-3) NIH 3T3 (AID 666); conditions: NIH 3T3 caspase-3 activation, apoptosis/toxicity; series mostly up to 92.2 µM;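 note: caspase signal read after 16 h compound exposure; 0% = DMSO basal and 100% = 100 µM tamoxifen stimulation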
Summary of the method: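 Activity: caspase-3/7 induction, NIH 3T3 cells, 16 hr treatment at 37°C, luminescent Caspase-Glo detection; AC50 via Hill equation.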

[12] = Cellular Toxicity (caspase-3) Renal Proximal Tubule (AID 667); conditions: renal proximal tubule cells; series mostly up to 91.7 µM;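 note: cells exposed to compound for 16 hours at 37 °C before detection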
Summary of the method: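 In qHTS format, rat primary proximal tubule cells seeded at 1000 per well are exposed to compounds for 16 hours at 37 °C. An increase in Caspase-Glo 3/7 luminescence indicates caspase activation.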

[13] = MultiTox-Fluor Cytotoxicity Assay - LYMP1-003 - Dead Cells (AID 961); conditions: LYMP1-003 lymphoblastoid cells, dead-cell protease fluorescence; series mostly up to 92.2 µM; note: nearly all actives have a fitted effect of over 70% in size
Summary of the method: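 LYMP1-003 lymphoblastoid, 2500 cells/well, 5 hr settle then 16 hr cpd at 37 C; MultiTox-Fluor reagent 60 min RT; Ex/Em 485/520 dead-cell signal; norm. DMSO = 0%, 15 uM tetraoctylammonium bromide = 100%; Hill AC50.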

[14] = Cell Viability - LYMP2-007 (AID 979); conditions: LYMP2-007 lymphoblastoid cell viability; series mostly up to 92.2 µM;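 note: cells exposed to compound for 24 h before reading; 0% = DMSO only and the negative end = 92 µM tetraoctylammonium bromide; nearly all actives have a fitted effect of over 60% in size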
Summary of the method: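 Measured via luciferase-based ATP quantitation: lymphoblastoid cells, 24 hr compound exposure at 37 C, AC50 from Hill fits.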

[15] = Cell Viability - LYMP1-002 - Assay at 24 hr (AID 993); conditions: LYMP1-002 lymphoblastoid cells viability; series mostly up to 92.2 µM; note: % is set by controls: 0 for no effect and ±100 for the full control effect
Summary of the method: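 Viability was judged from intracellular ATP using a luciferase read-out, following a 24-hour compound incubation at 37 C of lymphoblastoid cells seeded at 2500 per well. Concentration-response data were fitted to the Hill equation for AC50.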

[16] = qHTS Assay for Identification of Small Molecule Inducers of Hypoxia Response (AID 2120; active = well fitted curve in the direction sought with a large enough effect in the signal ratio, with a control signal flat, not every such curve was filed as active; the % refers to the signal ratio; note: 0% is about no effect); conditions: hypoxia response reporter cells, beta-lactamase ratio readout; series mostly up to 104 µM
Summary of the method: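 HRE-bla ME-180, 2500 cells/well, 0.5% dialyzed FBS medium; cpd titration, 17 h 37 degrees C; CCF4 2.5 h RT; Ex 405, Em 460/530 ratio -> %Activity, AC50.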

[17] = target: Peroxisome proliferator-activated receptor alpha (Homo sapiens) (UniProt Q07869); assay: qHTS assay for small molecule agonists of the peroxisome proliferator-activated receptor alpha (PPARalpha) signaling pathway (AID 651778); conditions: PathHunter PPARalpha complementation, chemiluminescence, 6 h; stronger effect = higher value; note: % of control where 0% means no effect
Summary of the method: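 Cells plated at 2,000/well and held overnight at 37 C, 5% CO2, then compound added by pin tool for 6 hr; after PathHunter detection reagent and 60 min at room temperature, chemiluminescence from enzyme complementation was read.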

[18] = qHTS assay for small molecule agonists of the antioxidant response element (ARE) signaling pathway measured by Nrf2-dependant transcriptional activity - cell viability counter screen (AID 720653; active = well fitted curve in the direction sought with a large enough effect in the repeat runs; an effect the other way counts as inactive or inconclusive; note: % is set by controls: 0 for no effect and ±100 for the full control effect); conditions: ARE-bla HepG2 viability, CellTiter-Glo ATP luminescence, 16 h; stronger effect = lower value
Summary of the method: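 ARE-bla HepG2 cells (2,000/well) rested 5 hrs at 37C/5% CO2, then exposed to compounds in DMSO for 16 hrs. Viability was read in the same wells as intracellular ATP by luminescence, 30 min at room temperature after reagent addition.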

[19] = qHTS assay for cell viability of HEK293 cells (AID 743288); conditions: ATP luminescence (CellTiter-Glo), 18 h, stronger effect = lower value; note: % is set by controls: 0 for no effect and ±100 for the full control effect; nearly all actives have a fitted effect of over 50% in size
Summary of the method: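 Quantitative high-throughput screen: compounds were pinned onto parental HEK293 cells (2,000 per well) after a minimum 5 h settling at 37 C, incubated 18 h at 37 C, and intracellular ATP measured by luciferase luminescence.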

[20] = qHTS assay for cell viability of the p53RE-bla HCT-116 cell line (AID 743292); conditions: p53RE-bla HCT-116 viability, ATP luminescence, 16 h; series mostly up to 95 µM; note: % is set by controls: 0 for no effect and ±100 for the full control effect; nearly all actives have a fitted effect of over 55% in size
Summary of the method: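 HCT-116 p53RE-bla cells seeded 4,000/well; 5 h at 37 C; compound (DMSO) added; 16 h at 37 C; CellTiter-Glo added, 30 min RT; luminescence read.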

Sequence of Peroxisome proliferator-activated receptor alpha (Homo sapiens) (Q07869 whole entry, looked up): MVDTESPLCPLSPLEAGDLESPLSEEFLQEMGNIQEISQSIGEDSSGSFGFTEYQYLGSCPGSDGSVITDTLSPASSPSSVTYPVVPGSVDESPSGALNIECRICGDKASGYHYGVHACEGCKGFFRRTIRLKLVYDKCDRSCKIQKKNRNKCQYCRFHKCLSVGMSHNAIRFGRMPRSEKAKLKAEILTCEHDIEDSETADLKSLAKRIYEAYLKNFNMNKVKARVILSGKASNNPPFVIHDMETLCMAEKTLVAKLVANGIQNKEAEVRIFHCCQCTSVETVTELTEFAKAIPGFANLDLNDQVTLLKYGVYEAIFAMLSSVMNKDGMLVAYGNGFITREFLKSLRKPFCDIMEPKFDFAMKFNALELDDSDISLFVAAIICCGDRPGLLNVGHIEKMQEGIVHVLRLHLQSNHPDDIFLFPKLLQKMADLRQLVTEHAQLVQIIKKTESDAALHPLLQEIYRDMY

CCOP(=S)(OCC)Oc1nc(Cl)c(Cl)cc1Cl
inactive: Potency [1] > 92 µM | Potency [2] > 92 µM | Potency [3] > 92 µM | Potency [4] > 92 µM | Potency [5] > 92 µM | Potency [6] > 92 µM | Potency [7] | outcome [8] | Potency [9] | outcome [10] | Potency [11] | outcome [12] | Potency [13] | Potency [14] | Potency [15] | Potency [16] | max response [17] 0.508% [middle of 4 runs] | max response [18] 0.0448% [middle of 4 runs] | max response [19] -7.97% [middle of 4 runs] | Potency [20]

Oc1cc(Cl)cc(Cl)c1
inactive: Potency [1] > 92 µM | Potency [2] > 92 µM | Potency [3] > 92 µM | Potency [4] > 92 µM | Potency [5] > 92 µM | Potency [6] > 92 µM | Potency [7] | outcome [8] | Potency [9] | outcome [10] | Potency [11] | outcome [12] | Potency [13] | Potency [14] | Potency [15] | Potency [16] | max response [17] 5.88% | max response [18] -11.3% | max response [19] 3.49% | Potency [20]

O=[N+]([O-])CCO
inactive: Potency [1] > 92 µM | Potency [2] > 92 µM | Potency [3] > 92 µM | Potency [4] > 92 µM | Potency [5] > 92 µM | Potency [6] > 92 µM | Potency [7] | outcome [8] | Potency [9] | outcome [10] | Potency [11] | outcome [12] | Potency [13] | Potency [14] | Potency [15] | Potency [16] | max response [17] -2.47% | max response [18] -2% | max response [19] -4.92% | Potency [20]

C=COC(C)=O
inactive: Potency [1] > 92 µM | Potency [2] > 92 µM | Potency [3] > 92 µM | Potency [4] > 92 µM | Potency [5] > 92 µM | Potency [6] > 92 µM | Potency [7] | outcome [8] | Potency [9] | outcome [10] | Potency [11] | outcome [12] | Potency [13] | Potency [14] | Potency [15] | Potency [16] | max response [17] -3.52% | max response [18] 7.83% | max response [19] -3.61% | Potency [20]

O=C(Cc1ccccc1)OCc1ccccc1
inactive: Potency [1] > 92 µM | Potency [2] > 92 µM | Potency [3] > 92 µM | Potency [4] > 92 µM | Potency [5] > 92 µM | Potency [6] > 92 µM | Potency [7] | outcome [8] | Potency [9] | outcome [10] | Potency [11] | outcome [12] | Potency [13] | Potency [14] | Potency [15] | Potency [16] | max response [17] 0.258% | max response [18] -10.2% | max response [19] -0.778% | Potency [20]

CN(C)C(=O)Nc1ccc(Cl)cc1
inactive: Potency [1] > 92 µM | Potency [2] > 92 µM | Potency [3] > 92 µM | Potency [4] > 92 µM | Potency [5] > 92 µM | Potency [6] > 92 µM | Potency [7] | outcome [8] | Potency [9] | outcome [10] | Potency [11] | outcome [12] | Potency [13] | Potency [14] | Potency [15] | Potency [16] | max response [17] -3.6% and -1.79% | max response [18] -16.9% and 1.13% | max response [19] 10.7% and -3.59% | Potency [20]

CC[N+](=O)[O-]
inactive: Potency [1] > 92 µM | Potency [2] > 92 µM | Potency [3] > 92 µM | Potency [4] > 92 µM | Potency [5] > 92 µM | Potency [6] > 92 µM | Potency [7] | outcome [8] | Potency [9] | outcome [10] | Potency [11] | outcome [12] | Potency [13] | Potency [14] | Potency [15] | Potency [16] | max response [17] 1.55% | max response [18] 9.27% | max response [19] 0.073% | Potency [20]

Cc1cccc(N)c1C
inactive: Potency [1] > 92 µM | Potency [2] > 92 µM | Potency [3] > 92 µM | Potency [4] > 92 µM | Potency [5] > 92 µM | Potency [6] > 92 µM | Potency [7] | outcome [8] | Potency [9] | outcome [10] | Potency [11] | outcome [12] | Potency [13] | Potency [14] | Potency [15] | Potency [16] | max response [17] -1.4% | max response [18] 1.88% | max response [19] -7.16% | Potency [20]

c1ccc(P(c2ccccc2)c2ccccc2)cc1
inactive: Potency [1] > 92 µM | Potency [2] > 92 µM | Potency [3] > 92 µM | Potency [4] > 92 µM | Potency [5] > 92 µM | Potency [6] > 92 µM | Potency [7] | outcome [8] | Potency [9] | outcome [10] | Potency [11] | outcome [12] | Potency [13] | Potency [14] | Potency [15] | Potency [16] | max response [17] -4.42% | max response [18] -10.4% | max response [19] -11.3% | Potency [20]
